# Sm TGR inh: S. mansoni TGR enzyme inhibition; Q962Y6; purified TGR, DTNB reduction, TNB absorbance 405 nm; Potency, µM (top dose mostly 114 µM), inactives show at the top dose activity change, negative = inhibition, actives largely listed as inhibitors; 360,000 tested, 3% active; AID 485364; further: on the % scale 0 is the no-effect control and ±100 the full control effect; nearly all actives have a fitted effect of over 60% in size
#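 First, TGR (20 nM dispensed) and NADPH were mixed with compound. Second, a 15 min room-temperature incubation followed. Third, further NADPH and then DTNB were added to start the reaction. Finally, TNB absorbance was monitored kinetically.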
# Pf growth 96h: inhibits malaria parasite growth, 96 h. P. falciparum luciferase reporter growth, 96 h. Potency, µM (series often up to 28.7 µM), for the others: at the top dose activity change, negative = inhibition, usual class: inhibitors. 320,000 tested, 6.9% active. AID 504834; further: on the % scale 0 is the no-effect control and ±100 the full control effect
#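 P. falciparum expressing integrated firefly luciferase grown in erythrocytes (2% hematocrit, 0.05% parasitemia final) with compounds for 96 hours at 37 C, 5% CO2. Growth inhibition read as loss of luminescence after adding luciferase detection reagent.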
# AMA1-RON2 inh: disrupts binding of P. falciparum AMA1 to RON2; AlphaScreen AMA1-biotinylated RON2 peptide binding; Potency, µM (series often up to 58.2 µM), inactives show at the top dose activity change, negative = inhibition, hits mostly inhibitors; 360,000 tested, 0.2% active; AID 720542;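 further: 0% = vehicle wells and -100% = peptide control; nearly all actives have a fitted effect of over 45% in size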
#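 AMA1 (3D7) with his tag at 25 nM final met compounds first, then biotinylated RON2 peptide at 25 nM; detection used donor plus acceptor beads, 10 µg/mL apiece, read by AlphaScreen after 30 min at room temperature.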
# NS1 inh: influenza NS1 inhibition | Potency, µM (series often up to 46.1 µM), inactives show at the top dose activity, positive = more growth | 270,000 tested, 0.4% active | AID 2326; calls by dose curve; further: actives are rising curves; nearly all actives have a fitted effect of over 50% in size
#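 Recovery from NS1-induced slow growth read by OD600 in budding yeast switched to galactose assay medium (pH 6.0, -URA) at 1:100 dilution. Compound 23 nl per well; the matching strain lacking NS1 serves as control.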
# Pf growth 48h: inhibits P. falciparum growth in the first generation, 48 h; P. falciparum luciferase growth in erythrocytes, 48 h; 310,000 tested, 5.9% active; Potency, µM (titrated, usually from 28.7 µM), without a hit: at the top dose activity change, negative = inhibition, actives largely listed as inhibitors; further: on the % scale 0 is the no-effect control and ±100 the full control effect
#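 Luciferase-expressing parasites in RBCs, 2% Hct / 0.1% parasitemia final; RPMI 1640 + 0.5% Albumax; 37 C, 5% CO2, one generation; luminescence read-out, lower signal = inhibition.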
# * marks the source's active call; other numbers are inactive results; u = inconclusive; x = no result given; [ ] = another dose, or the depositor's remark. Shown are actives, neighbours in structure and some others; about 11% of the full set was active somewhere. Unless noted, the call rests on the fitted dose curve; in most records, active means well fitted curve in the direction sought with a large enough effect; inconclusive means small, poorly fitted or top-dose-only effect, or another doubt; inactive means no such curve, though single readings can be large; an effect the other way counts as inactive or inconclusive. Potency means the concentration at half of the fitted maximal effect.
SMILES,Sm TGR inh,Pf growth 96h,AMA1-RON2 inh,NS1 inh,Pf growth 48h
COC(=O)N/N=C/c1cc(C)n(-c2cccc3ccccc23)c1C,-12%,15µM*,-3%,2%,7.4µM*
COc1ccc(-c2oc(/N=C/N3CCOCC3)c(C#N)c2-c2ccc(OC)cc2)cc1,0%,x,-24%,-1%,6.6µM*
Cc1ccc(C(=O)NCCONC(=O)c2ccc(C)cc2)cc1,0%,40%,-1%,-1%,-3%
C#CCOCCOCCOCCNc1nc(N2CCN(C(=O)CCCCCCCCCCNC(=O)[C@@H](CCSC)n3cc(CCO)nn3)CC2)nc(N2CCN(C(=O)CCCCCCCCCCNC(=O)[C@H](CCC(=O)O)n3cc(CCCCCN)nn3)CC2)n1,-1%,10µM*,-14%,x,5.2µM*
CN(C)CCCn1c(SCC(=O)N2c3ccccc3Sc3ccccc32)nc2ccccc2c1=O,2%,4.1µM*,-28%,7%,10µM*
Cc1ccc(N(C)S(=O)(=O)c2cccc(C(=O)Nc3nc4ccccc4[nH]3)c2)cc1,-7%,u,76%,u,12µM*
COc1ccc(-c2cnc(C)o2)cc1S(=O)(=O)Nc1c(C)cc(C)cc1C,-12%,x,x,x,x
O=C1SC(SCc2ccccc2)=N/C1=C\c1ccco1,u,x,u,-4%,8%
CC1CN(C(C)C(=O)NC(c2ccccc2)c2ccccc2)CC(C)O1 (stereo not given),-15%,4%,1%,0%,1%
CCc1ccc(C(=O)COC(=O)CNC(=O)c2ccc(N3C(=O)c4ccccc4C3=O)cc2)cc1,-21%,15µM*,19%,15%,36%
COc1ccccc1OC(C)C(=O)N1CCc2ccccc21 (stereo not given),-4%,-5%,-1%,x,10µM*
CCCCn1c(N)c(N(CCOC)C(=O)c2cccc(S(=O)(=O)N3CCCCCC3)c2)c(=O)[nH]c1=O,-7%,-11%,13%,x,u
O=S(=O)(Nc1cccc(-c2ccc(N3CCOCC3)nn2)c1)c1cc(C(F)(F)F)ccc1Cl,6%,x,x,x,x
O=C(c1ccco1)N1CCN(C(=S)NC2CC3CCC2C3)CC1 (stereo not given),-6%,11%,5%,x,-11%
O=C(NCc1ccccc1)C(=O)Nc1ccc2nc3n(c(=O)c2c1)CCCCC3,-2%,x,x,x,x
O=[N+]([O-])c1ccc(N2CCN(S(=O)(=O)c3ccccc3)CC2)cc1NCCN1CCOCC1,4%,9.3µM*,u,6%,13µM*
O=C(Cc1cccc(NC(=O)C2CCN(C(=O)C3CCCC3)CC2)c1)Nc1cccc(C(=O)N2CCCCC2)c1,x,x,-2%,x,x
O=C(CNC(=O)c1ccc(Cl)cc1)OCC(=O)N1CCCC1,5%,20%,-6%,x,22%
O=S(=O)(NC(=S)NC1CCCCC1)c1ccc(Br)cc1,22µM*,30%,71%,x,1%
N#CC1(NC(=O)COc2ccc(S(=O)(=O)N3CCCC3)cc2[N+](=O)[O-])CCCCC1,u,u,-2%,x,u
COC(=O)c1cnn(-c2ccccc2)c1-n1cccc1C=O,0%,-3%,8%,x,7%
Cc1cc(-c2nnc(CCC(=O)NC(C)c3cccc4ccccc34)o2)no1 (stereo not given),-8%[57.1 µM],12µM*,3%,1%,-17%
CNC(=O)c1c(NC(=O)c2cccc(N3C(=O)CCC3=O)c2)sc2c1CCC2,u,-22%,-2%,9%,45%
Cc1nc(SCC(=O)c2ccc(Cl)cc2)c([N+](=O)[O-])[nH]1,-3%,8%,18%,5%,21%
CN(Cc1ccccc1)C(=O)COC(=O)CNS(=O)(=O)c1ccc2ccccc2c1,4%,12%,1%,x,-10%
SMILES,Sm TGR inh,Pf growth 96h,AMA1-RON2 inh,NS1 inh,Pf growth 48h
COc1ccc(C(=O)NC(=S)Nc2cc3oc4ccccc4c3cc2OC)cc1,-22%,47%,-22%,22%,7%
CN(C)C(=O)c1ccc(NC(=O)COC(=O)C2(c3ccccc3)CCCC2)cc1,x,x,0%,x,x
COC(=O)c1cc(S(=O)(=O)N2CCN(c3ccc(C(C)=O)cc3)CC2)c[nH]1,-8%,u,-8%,11%,u
COc1ccc(N2CCN(C(=O)c3cc4c(C)nc5ccccc5c4o3)CC2)cc1,-15%,0.83µM*,-15%,-19%,2%
C=C1C(C(=O)Nc2ccc(OC)cc2)C1C(=O)Nc1ccc(OC)cc1 (stereo not given),-27%,-5%,-5%,1%,u
COCCn1c(=O)[nH]c2cc(C(=O)Nc3cc(OC)c(OC)c(OC)c3)ccc2c1=O,1%,5.2µM*,-1%,0%,u
O=C(O)CCCNc1cc(N2CCC3(CC2)OCCO3)c2noc3c2c1C(=O)c1ccccc1-3,8.9µM*,-24%,x,u,u
O=C(CN1C(=O)NC2(CCOc3ccccc32)C1=O)NCCc1ccc(F)cc1 (stereo not given),x,x,-1%,x,x
Cc1ccc(S(=O)(=O)n2nccc2-c2c(-c3ccc(Cl)cc3)noc2C)cc1,1%,0.37µM*,-11%,2%,0.66µM*
CCOC(=O)c1[nH]c2ccccc2c1NC(=O)c1ccc(C)c(C)c1,13%,x,x,x,x
Cc1ccc(NCc2ccccc2OCc2ccccc2F)cc1,-3%,u,u,-9%,x
COc1ccc(C2C(C(=O)N3CCCCC3)CC(=O)N2c2ccc(OC)cc2)cc1 (stereo not given),2%,9.3µM*,0%,-3%,1.7µM*
O=C(NC1CCCCC1)C1CC(=O)N(c2ccccc2)C1 (stereo not given),0%,3.3µM*,-21%,1%,9%
Brc1ccc2ncnc(NCc3ccco3)c2c1,u,x,6%,-94%,9%
O=C(C1CCCCC1)N1CCCC(c2nc3c(nnn3Cc3ccccc3)c(=O)[nH]2)C1 (stereo not given),4%,x,-1%,0%,u
O=C(CCNS(=O)(=O)c1ccc(Br)cc1)NC1CCCCC1,9%,3%,36%,x,u
CCCCCCC(=O)N(O)C1CC(=O)N(c2ccc(F)cc2)C1=O (stereo not given),0.63µM*,9.3µM*,-7%,-84%,4.7µM*
COc1cccc(-c2nc(CS(=O)(=O)CC(=O)NC3CCCc4ccccc43)c(C)o2)c1 (stereo not given),-33%,u,15%,-1%,x
CCOC(=O)c1cccnc1SCC(=O)N(CC)c1cccc(C)c1,4%,12µM*,7%,-51%,x
O=C(O)c1cc(NC(=O)c2cccc(F)c2)cc(NC(=O)c2cccc(F)c2)c1,15%,4%,6%,u,-3%
CC(C)n1ncc2c(C(=O)NCCc3ccc(F)cc3)cc(C3CC3)nc21,6%,u,14%,x,9.3µM*
O=C(/C(Br)=C/Nc1cc(Cl)ccc1Cl)C(F)(F)F,22µM*,27%,-3%,7%,10%
CCOc1ccc2ncc(S(=O)(=O)c3ccccc3)c(N3CCN(c4ccc(OC)cc4)CC3)c2c1,-7%,2.9µM*,u,12%,8.3µM*

# High-throughput results: PubChem BioAssay, National Center for Advancing Translational Sciences (NCATS)
